Experimental findings from PubChem BioAssay (NCI) are described below.

This is part of a sample that, as a whole, favours compounds with a hit. Of some 79,000 tested, about 15% had one in any assay. The source made the active and inactive calls. Cut-off read from the data, not from the text of the source: active = growth inhibition above about 70%; inactive = the rest.

This test is described as follows: NCI Yeast Anticancer Drug Screen. Data for the rad18 strain (AID 177). The following applies: S. cerevisiae rad18 mutant growth inhibition; at 11.0 µM; hits give high values. A digest of the protocol: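 Measured value is growth inhibition of a yeast strain bearing a DNA repair alteration, referenced to vehicle-treated cells.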
As for `CS(=O)(=O)SCc1ccc([N+](=O)[O-])cc1`, the growth inhibition is 90% (active).
In the case of `Cc1csc(=S)n1OC(=O)NC1CCCCC1` it was 98% (active).
Next, `CCOc1ccc(NC(=O)C2=C(C)NC(C)=C(C(=O)Nc3ccc(OCC)cc3)C2c2cccc([N+](=O)[O-])c2)cc1`: 3% (inactive); `CC(C)(C)N=C(NO)c1ccccc1`: 38% (inactive); `CCCCC/C(=C(\C#N)C(=O)OCC)c1ccccc1`: 2% (inactive).
With `O=C(NCCCl)Sc1ccc(Cl)cc1`, the growth inhibition is 5% (inactive).
For `O=C1Nc2ccc(Br)cc2C1=Nc1ccc2c(c1)OCO2`, the growth inhibition was -42% (inactive).
In the case of `CCC(C)OC(=O)Nc1ccc(C)c(NC(=O)OC(C)CC)c1` (configuration not stated) it was -8% (inactive).
Regarding `O=C(O)c1cc2ccc(Cl)cc2c(O)c1C1=CCCCC1`, the growth inhibition is 25% (inactive).
In the case of `CN(C)Cc1cc(N=Nc2ccc(Cl)cc2)ccc1OC(=O)c1ccccc1` it was -16% (inactive); in that of `CN1CCN(C(=O)/C=C/C(=O)c2ccccc2)CC1`, 38% (inactive); in that of `CCCC/C=C/C(C)(C(=O)OCC)C(=O)OCC`, 6% (inactive).
Next, `Cc1nc(-c2cc3cc([N+](=O)[O-])ccc3oc2=O)cs1`: 7% (inactive).
As to `Cc1nc2ccccc2nc1NNc1ccccc1`, the growth inhibition is -5% (inactive).
With `CN(C)[C@@H]1C(=O)C(C(N)=O)=C(O)[C@@]2(O)C(=O)C3=C(O)c4c(O)cccc4C[C@H]3C[C@@H]12`, the growth inhibition is -2% (inactive).
Consider `COc1ccc(NC(=O)CC2SC(=Nc3ccccc3C)NC2=O)c([N+](=O)[O-])c1` (configuration not stated), for which the growth inhibition was 6% (inactive).
Take `COc1cc(O)c2c(c1O)C(=O)c1cc(C)ncc1C2=O`: the growth inhibition was 28% (inactive).
